We go through 31 molecules from PubChem BioAssay (NCATS).

Activity calls are given as the source filed them. Where a call stands in place of a potency, no number is given. Unless noted, calls come from the whole dose curve; as a rule, active = well fitted inhibition curve with a large enough effect; inconclusive = small, poorly fitted or top-dose-only effect; inactive = flat fitted curve, though single readings scatter.

The target in assay [1] is Ubiquitin carboxyl-terminal hydrolase 1 (Homo sapiens) (UniProt O94782). The assay is described as follows: Inhibitors of USP1/UAF1: Pilot qHTS (AID 504865). Note: nearly all actives have a fitted effect of over 35% in size. Note: potency is the fitted concentration of half-maximal effect. The essentials: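 Deubiquitinase activity followed as kinetic rhodamine fluorescence release from 150 nM Ub-Rho. 1 nM USP1/UAF1 with compound, after 15 min room-temperature preincubation, in HEPES pH 7.8 buffer containing TCEP, EDTA, BSA and Tween-20.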
In general terms: Quantitative high-throughput screening tests each substance at several concentrations.

Assay [2] concerns the target Estrogen receptor (Homo sapiens) (UniProt P03372). The assay is described as follows: qHTS assay for small molecule agonists of estrogen receptor alpha signaling (AID 588514; calls by dose curve; note: nearly all actives have a fitted effect of over 70% in size). The procedure, abridged:
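Fluorescence from CCF4 cleavage reports ER-alpha-driven beta-lactamase expression in HEK 293 cells treated 18 hrs at 37 C. Data normalized to 17-beta-estradiol (20 nM) and DMSO, fitted to Hill equation.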

The target in assay [3] is Androgen receptor (Homo sapiens) (UniProt P10275). The assay is described as follows: qHTS assay for small molecule agonists of androgen receptor signaling (AID 588515; active = well fitted curve in the direction sought with a large enough effect in the signal ratio, with a control signal flat; inconclusive = small, poorly fitted or top-dose-only effect, or effect the other way, or a change in a side signal; inactive = no such curve, though single readings can be large or run the other way; the % refers to the signal ratio). To be noted: AR-UAS-bla HEK293, beta-lactamase ratio, agonist 16 h; stronger effect = higher value. The essentials:
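Stimulation of an AR-responsive β-lactamase reporter in GripTite HEK293 cells was measured after 16 h compound exposure at 37 °C, via CCF4 fluorescence after 2 h RT. EC50 from Hill fits, normalized to R1881 at 30 nM.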

Assay [4] has the same target. The assay is described as follows: qHTS assay for small molecule antagonists of androgen receptor signaling (AID 588516; active = well fitted curve in the direction sought with a large enough effect in the signal ratio, with a control signal flat, not every such curve was filed as active; inconclusive = small, poorly fitted or top-dose-only effect, or effect the other way, or a change in a side signal; inactive = no such curve, though single readings can be large or run the other way; the % refers to the signal ratio). The essentials:
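Antagonist mode: inhibition of R1881-stimulated (10 nM final) bla reporter in GeneBLAzer AR HEK 293 cells, 16 h at 37C, compounds titrated. IC50 and efficacy from Hill-equation fits of 405/460–530 nm FRET ratios.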

In assay [5] the target is Bile acid receptor (Homo sapiens) (UniProt Q96RI1). Kind of assay: qHTS assay for small molecule antagonists of farnesoid X receptor signaling (AID 588526; calls by dose curve). The essentials:
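Antagonist mode: titrated compounds tested against chenodeoxycholic acid stimulation (normalized to 50 uM CDCA and DMSO) in GeneBLAzer HEK293T cells for 16 h. Beta-lactamase read by CCF4 fluorescence; IC50 from Hill fits.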

The target in assay [6] is Peroxisome proliferator-activated receptor delta (Homo sapiens) (UniProt Q03181). The assay is described as follows: qHTS assay for small molecule agonists of peroxisome proliferator-activated receptor delta signaling (AID 588534; calls by dose curve). The essentials: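 EC50 and efficacy values derive from Hill fits of a concentration series in a beta-lactamase reporter cell assay. Exposure is 18 hrs at 37 C, with CCF4 fluorescence as the readout.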

Assay [7] in a line: qHTS assay for small molecule antagonists of peroxisome proliferator-activated receptor delta signaling (AID 588535; active = well fitted inhibition curve with a large enough effect in the signal ratio, with a control signal flat, not every such curve was filed as active; inconclusive = small, poorly fitted or top-dose-only effect, or effect the other way, or a change in a side signal; inactive = no such curve, though single readings can be large or run the other way; the % refers to the signal ratio;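 for max response: cells co-treated with a PPAR-delta agonist as stimulator during compound exposure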). The note with it: HEK293T PPARd-UAS-bla, beta-lactamase FRET ratio, 18 h; 460 nm channel. The procedure, abridged: (§1)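 Beta-lactamase reporter read-out (405 nm excitation, 460/530 nm emission) after CCF4 loading for 2 hrs at RT. HEK293T PPAR-delta-UAS-bla cells, 2% charcoal/dextran FBS, compounds for 18 hrs at 37 C. Hill fit gave IC50 and efficacy.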

Assay [8] concerns the target Peroxisome proliferator-activated receptor delta (Homo sapiens) (UniProt Q03181). Described as above. The procedure, abridged:
as §1

In assay [9] the target is Estrogen receptor (Homo sapiens) (UniProt P03372). Kind of assay: qHTS assay for small molecule antagonists of estrogen receptor alpha signaling (AID 588513; active = well fitted curve in the direction sought with a large enough effect in the signal ratio, with a control signal flat, not every such curve was filed as active; inconclusive = small, poorly fitted or top-dose-only effect, or effect the other way, or a change in a side signal; inactive = no such curve, though single readings can be large or run the other way; the % refers to the signal ratio; note: potency is the fitted concentration of half-maximal effect). The procedure, abridged:
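Antagonist mode: inhibition of 0.5 nM 17-beta-estradiol-driven beta-lactamase reporter in HEK 293 ER-alpha-UAS-bla cells, 18 h at 37C, CCF4 readout after 2 h at RT. Normalised to estradiol and DMSO; titration fitted to Hill.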

For assay [10], the target named is Glucocorticoid receptor (Homo sapiens) (UniProt P04150). Kind of assay: qHTS assay for small molecule agonists of glucocorticoid receptor signaling (AID 588532; active = well fitted curve in the direction sought with a large enough effect in the signal ratio, with a control signal flat; inconclusive = small, poorly fitted or top-dose-only effect, or a change in a side signal; inactive = no such curve, though single readings can be large or run the other way; the % refers to the signal ratio). The note with it: HeLa MMTV-bla, beta-lactamase ratio, agonist, 18 h; stronger effect = higher value; percent of dexamethasone control, DMSO zero. The essentials: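 HeLa GRE-bla reporter cells; 18 h compound exposure at 37 C; 2 h CCF4 loading at room temperature; fluorescence at 460 and 530 nm; EC50 by Hill equation.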

Assay [11] has the same target. Kind of assay: qHTS assay for small molecule antagonists of glucocorticoid receptor signaling (AID 588533; active = well fitted inhibition curve with a large enough effect in the signal ratio, with a control signal flat, not every such curve was filed as active; inconclusive = small, poorly fitted or top-dose-only effect, or effect the other way, or a change in a side signal; the % refers to the signal ratio). The procedure, abridged:
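Antagonist-mode qHTS: compound titrations added to GRE-bla HeLa cells, then dexamethasone 2 nM final; 18 h, 37 C. CCF4 FRET fluorescence normalized to dexamethasone and DMSO; IC50 from Hill fit.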

Assay [12] deals with DNA dC->dU-editing enzyme APOBEC-3G (Homo sapiens) (UniProt Q9HC16). The assay is described as follows: qHTS for inhibitors of Vif-A3G interactions: Validation (AID 588379). The essentials: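 Yellow fluorescence (Ex 488, Em 500-530) of Vif-coexpressing HeLa A3G-eYFP cells, scanned by Acumen cytometer, reports blocked A3G degradation. Cells plated at 700/well overnight at 37 deg C before compound addition, then a further overnight compound incubation at 37 deg C.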
DNA dC->dU-editing enzyme APOBEC-3G (Homo sapiens), sequence (Q9HC16 whole entry, looked up): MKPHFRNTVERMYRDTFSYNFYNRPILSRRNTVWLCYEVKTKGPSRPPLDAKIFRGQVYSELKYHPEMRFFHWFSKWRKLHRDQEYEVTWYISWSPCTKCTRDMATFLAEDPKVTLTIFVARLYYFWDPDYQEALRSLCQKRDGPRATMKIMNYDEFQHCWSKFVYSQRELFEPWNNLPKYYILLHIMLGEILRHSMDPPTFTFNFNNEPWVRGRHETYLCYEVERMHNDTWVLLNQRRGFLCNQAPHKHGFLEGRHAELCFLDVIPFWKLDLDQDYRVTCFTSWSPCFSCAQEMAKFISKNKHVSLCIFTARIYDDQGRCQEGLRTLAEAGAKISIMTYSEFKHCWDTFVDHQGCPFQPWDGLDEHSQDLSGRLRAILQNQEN

Estrogen receptor (Homo sapiens), sequence (P03372 whole entry, looked up): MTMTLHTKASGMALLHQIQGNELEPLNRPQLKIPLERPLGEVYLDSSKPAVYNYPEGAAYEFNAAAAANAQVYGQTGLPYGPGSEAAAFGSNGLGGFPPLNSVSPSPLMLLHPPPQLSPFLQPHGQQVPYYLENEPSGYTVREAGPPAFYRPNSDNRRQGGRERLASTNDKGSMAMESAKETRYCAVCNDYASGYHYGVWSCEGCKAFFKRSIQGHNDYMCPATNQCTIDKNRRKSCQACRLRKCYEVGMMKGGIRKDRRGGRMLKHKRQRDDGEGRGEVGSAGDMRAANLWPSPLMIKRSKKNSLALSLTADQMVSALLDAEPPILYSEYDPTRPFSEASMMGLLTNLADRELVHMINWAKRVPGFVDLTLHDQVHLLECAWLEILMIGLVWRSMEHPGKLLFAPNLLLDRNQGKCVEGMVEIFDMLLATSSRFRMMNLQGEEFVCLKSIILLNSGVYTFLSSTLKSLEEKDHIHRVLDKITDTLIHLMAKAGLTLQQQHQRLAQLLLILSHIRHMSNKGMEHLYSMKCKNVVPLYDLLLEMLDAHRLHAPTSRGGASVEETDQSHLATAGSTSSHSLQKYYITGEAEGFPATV
Peroxisome proliferator-activated receptor delta (Homo sapiens), sequence (Q03181 whole entry, looked up): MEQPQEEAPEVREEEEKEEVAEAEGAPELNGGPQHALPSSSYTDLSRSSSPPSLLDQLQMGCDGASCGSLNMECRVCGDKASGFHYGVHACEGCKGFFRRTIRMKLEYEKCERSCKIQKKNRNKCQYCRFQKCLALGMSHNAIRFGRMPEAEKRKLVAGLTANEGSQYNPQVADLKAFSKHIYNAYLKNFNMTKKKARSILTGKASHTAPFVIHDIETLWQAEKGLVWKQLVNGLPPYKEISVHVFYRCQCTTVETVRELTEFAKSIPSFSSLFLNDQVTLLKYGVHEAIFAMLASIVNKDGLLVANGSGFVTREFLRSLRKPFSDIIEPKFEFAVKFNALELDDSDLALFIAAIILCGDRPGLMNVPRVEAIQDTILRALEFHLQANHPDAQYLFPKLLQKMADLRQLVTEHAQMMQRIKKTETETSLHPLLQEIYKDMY
Ubiquitin carboxyl-terminal hydrolase 1 (Homo sapiens), sequence (O94782 whole entry, looked up): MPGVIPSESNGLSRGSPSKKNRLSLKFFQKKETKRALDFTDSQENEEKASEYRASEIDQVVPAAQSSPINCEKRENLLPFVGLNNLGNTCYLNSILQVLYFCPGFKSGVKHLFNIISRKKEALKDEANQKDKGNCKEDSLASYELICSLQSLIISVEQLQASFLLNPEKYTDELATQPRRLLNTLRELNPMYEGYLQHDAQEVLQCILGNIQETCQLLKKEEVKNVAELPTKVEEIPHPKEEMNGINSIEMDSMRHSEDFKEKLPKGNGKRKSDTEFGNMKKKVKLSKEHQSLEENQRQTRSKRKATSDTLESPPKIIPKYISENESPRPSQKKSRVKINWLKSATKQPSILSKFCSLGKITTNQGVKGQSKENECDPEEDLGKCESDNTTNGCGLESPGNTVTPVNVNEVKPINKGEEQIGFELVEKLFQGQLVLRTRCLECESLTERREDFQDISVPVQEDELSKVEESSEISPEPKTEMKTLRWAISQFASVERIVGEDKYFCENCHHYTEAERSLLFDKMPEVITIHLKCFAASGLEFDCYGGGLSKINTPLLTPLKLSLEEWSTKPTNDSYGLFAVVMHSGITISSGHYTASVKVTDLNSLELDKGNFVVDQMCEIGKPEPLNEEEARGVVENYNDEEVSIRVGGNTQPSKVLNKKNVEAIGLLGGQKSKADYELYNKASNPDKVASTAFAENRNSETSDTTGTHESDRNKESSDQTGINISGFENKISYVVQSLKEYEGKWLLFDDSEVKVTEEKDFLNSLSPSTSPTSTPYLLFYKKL
Androgen receptor (Homo sapiens), sequence (P10275 whole entry, looked up): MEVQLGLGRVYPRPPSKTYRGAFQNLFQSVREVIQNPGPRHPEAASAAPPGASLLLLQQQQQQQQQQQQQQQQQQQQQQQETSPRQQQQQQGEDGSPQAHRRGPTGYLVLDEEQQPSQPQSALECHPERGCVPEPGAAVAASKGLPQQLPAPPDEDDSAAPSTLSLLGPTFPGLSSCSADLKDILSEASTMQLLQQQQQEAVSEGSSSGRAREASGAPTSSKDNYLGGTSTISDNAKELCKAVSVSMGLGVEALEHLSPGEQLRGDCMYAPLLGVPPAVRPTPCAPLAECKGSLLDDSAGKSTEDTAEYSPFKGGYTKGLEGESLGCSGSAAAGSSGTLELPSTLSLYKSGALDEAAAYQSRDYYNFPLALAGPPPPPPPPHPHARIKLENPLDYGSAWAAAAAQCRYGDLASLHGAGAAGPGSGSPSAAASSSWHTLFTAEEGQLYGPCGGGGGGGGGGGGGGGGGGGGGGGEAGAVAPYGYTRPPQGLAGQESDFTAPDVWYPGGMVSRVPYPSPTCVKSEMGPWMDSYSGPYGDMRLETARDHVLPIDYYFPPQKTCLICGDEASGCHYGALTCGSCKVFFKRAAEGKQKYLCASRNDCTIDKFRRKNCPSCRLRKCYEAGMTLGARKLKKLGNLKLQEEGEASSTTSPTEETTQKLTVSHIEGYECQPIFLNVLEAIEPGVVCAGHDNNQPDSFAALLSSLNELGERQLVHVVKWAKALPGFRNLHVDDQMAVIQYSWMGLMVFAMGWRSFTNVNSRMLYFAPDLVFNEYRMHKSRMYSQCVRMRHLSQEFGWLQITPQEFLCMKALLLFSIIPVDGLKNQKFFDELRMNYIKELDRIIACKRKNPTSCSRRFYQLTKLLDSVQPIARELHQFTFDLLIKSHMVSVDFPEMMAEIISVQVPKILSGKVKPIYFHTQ
Glucocorticoid receptor (Homo sapiens), sequence (P04150 whole entry, looked up): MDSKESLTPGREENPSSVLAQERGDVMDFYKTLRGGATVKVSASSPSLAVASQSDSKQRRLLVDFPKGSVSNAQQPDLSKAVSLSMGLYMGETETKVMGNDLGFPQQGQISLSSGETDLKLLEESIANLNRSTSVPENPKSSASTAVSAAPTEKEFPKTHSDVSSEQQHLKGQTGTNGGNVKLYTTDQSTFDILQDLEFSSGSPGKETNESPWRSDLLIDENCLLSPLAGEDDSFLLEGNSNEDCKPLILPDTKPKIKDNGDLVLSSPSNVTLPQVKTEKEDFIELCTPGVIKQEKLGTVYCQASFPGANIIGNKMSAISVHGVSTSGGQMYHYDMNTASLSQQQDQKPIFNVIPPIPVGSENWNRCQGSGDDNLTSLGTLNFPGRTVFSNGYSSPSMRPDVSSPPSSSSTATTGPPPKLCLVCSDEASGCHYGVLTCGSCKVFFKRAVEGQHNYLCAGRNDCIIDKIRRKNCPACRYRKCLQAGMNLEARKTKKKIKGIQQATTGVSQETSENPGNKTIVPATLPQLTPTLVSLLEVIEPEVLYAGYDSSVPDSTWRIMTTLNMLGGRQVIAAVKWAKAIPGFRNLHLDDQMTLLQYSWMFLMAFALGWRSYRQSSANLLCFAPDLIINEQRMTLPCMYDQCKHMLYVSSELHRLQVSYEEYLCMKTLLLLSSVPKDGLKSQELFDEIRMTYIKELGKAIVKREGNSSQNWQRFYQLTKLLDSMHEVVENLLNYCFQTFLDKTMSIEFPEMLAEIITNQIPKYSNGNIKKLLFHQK
Bile acid receptor (Homo sapiens), sequence (Q96RI1 whole entry, looked up): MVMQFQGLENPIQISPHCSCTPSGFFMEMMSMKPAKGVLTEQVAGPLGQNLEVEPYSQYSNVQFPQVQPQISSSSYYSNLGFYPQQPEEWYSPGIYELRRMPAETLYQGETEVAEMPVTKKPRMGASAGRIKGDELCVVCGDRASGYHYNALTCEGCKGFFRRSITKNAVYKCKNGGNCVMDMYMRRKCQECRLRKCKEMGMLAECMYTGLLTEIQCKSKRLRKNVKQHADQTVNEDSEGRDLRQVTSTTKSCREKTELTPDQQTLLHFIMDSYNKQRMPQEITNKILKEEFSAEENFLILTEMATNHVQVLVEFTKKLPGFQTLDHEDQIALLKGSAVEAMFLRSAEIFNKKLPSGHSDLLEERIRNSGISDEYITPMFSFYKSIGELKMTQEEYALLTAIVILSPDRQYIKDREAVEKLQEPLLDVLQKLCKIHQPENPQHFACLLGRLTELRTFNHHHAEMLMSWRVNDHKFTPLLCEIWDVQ

Consider `CC(=O)OC1CN2CCC1CC2` (stereo unspecified), for which the Potency result in assay [1] is “inactive”.

On to `O=C(NC(=O)c1c(F)cccc1F)Nc1ccc(Cl)c(Oc2ncc(C(F)(F)F)cc2Cl)c1`, for which the Potency result in assay [1] is “inactive”. The same measure, in the same setting: next, `CNC(C)C(O)c1ccc(O)cc1` (stereo unspecified): “inactive”; `CCC1(c2ccccc2)C(=O)NC(=O)N(C(=O)c2ccccc2)C1=O` (stereo unspecified): “inactive”; `CC(N)Cc1ccc(O)cc1` (stereo unspecified): “inactive”. `O=[N+]([O-])c1cc(I)c(O)c(I)c1`: in assay [1], the Potency result was “inactive”. The same measure, in the same setting: the entry for `CCN(CC)C(=O)/C(Cl)=C(\C)OP(=O)(OC)OC` is “inactive”; for `NCC(O)c1cccc(O)c1` (stereo unspecified) it is “inactive”. Take `S=C(S)N1CCNCC1`: the Potency entry in [1] was “inactive”. For the molecule `O=C1CCCCC1CN1CCCCC1` (stereo unspecified), the Potency result in [1] was “inactive”. On the same count and under the same terms, next, `CCC1(c2ccccc2)C(=O)NC(=O)N(C)C1=O` (stereo unspecified): “inactive”; `CC(=O)O[C@H]1CC[C@H]2[C@@H]3CCC4=CC(=O)CCC4=C3C=C[C@]12C`: “inactive”; `C/C(=C\c1csc(C)n1)[C@@H]1C[C@@H]2O[C@]2(C)CCC[C@H](C)[C@H](O)[C@@H](C)C(=O)C(C)(C)[C@@H](O)CC(=O)O1`: “inactive”. Regarding `CCOc1ccc2c3c1O[C@H]1[C@@H](O)C=C[C@H]4[C@@H](C2)N(C)CC[C@@]341`, the Potency result in assay [1] is “inactive”. As to `C[N+]1(C)CCCCC1COC(=O)C(O)(c1ccccc1)c1ccccc1` (stereo unspecified), in assay [1], the Potency result was “inactive”. Same read-out and setting: next, `COc1ccc2c3c1O[C@H]1C(=O)CC[C@H]4[C@@H](C2)N(C)CC[C@]314`: “inactive”. Same read-out and setting: next, `O=c1[nH]cc(N(CCCl)CCCl)c(=O)[nH]1`: “inactive”. `c1cc2c(c(NC3=NCCN3)c1)CCCC2`: in assay [1], the Potency result was “inactive”. The same measure, in the same setting: the entry for `CN1[C@@H]2CC[C@H]1CC(OC1c3ccccc3CCc3ccccc31)C2` (stereo partly specified) is “inactive”. For the molecule `CCON=O`, the Potency entry in [1] was “inactive”. As for `FC(F)OC(F)(F)C(F)Cl` (stereo unspecified), in assay [1], the Potency result is “inactive”. The same measure, in the same setting: next, `CCNC(C)Cc1cccc(C(F)(F)F)c1` (stereo unspecified): “inactive”; `Oc1cccc[c]1[Hg][Cl]`: 44.7 µM (active). The same measure, in the same setting: next, `Cn1sc(Cl)cc1=O`: “inactive”. As to `[N-]=[N+]=CC(=O)OCC(N)C(=O)O` (stereo unspecified), in assay [1], the Potency entry was “inactive”. Still for that read-out and setting: next, `N#CC1(N2CCCCC2)CCCCC1`: “inactive”. Consider `O=[N+]([O-])C(Br)(CO)CO`, for which the Potency entry in assay [1], in assay [2] and in [5] was “inactive” each time. In assay [3], the activation was -2.08% (inactive). For the same molecule, the molecule was called inactive in [4], in [6] and in assay [8]. For the same molecule, the max response in [7] is -53.3%.

`CC(C)Nc1ccc(Nc2ccccc2)cc1`: the Potency entry in [1] and in assay [2] was “inactive” each time. Further, the Potency in assay [9] was 22.4 µM [inconclusive] (active). Further, the outcome in assay [6] was inactive. `C[C@H]1CC[C@@H]2[C@@H](C)[C@H]3[C@H](C[C@H]4[C@@H]5CC=C6CC(O[C@@H]7O[C@H](CO)[C@H](O)[C@H](O[C@@H]8O[C@H](CO)[C@@H](O)[C@H](O)[C@H]8O)[C@H]7O[C@H]7O[C@@H](C)[C@H](O)[C@@H](O)[C@H]7O)CC[C@]6(C)[C@H]5CC[C@]34C)N2C1` (stereo partly specified): the Potency in assay [9] is 22.4 µM [inconclusive] (active). Besides, the Potency entry in assay [2] and in [11] was “inactive” each time. For the same molecule, in assay [10], the activation is -7.38% (inactive). Moreover, the molecule was classed as inactive in assay [6]. In the case of `O=c1ccc2[nH]cc(C3=CCNCC3)c2[nH]1`, the molecule was called inactive in assay [12].

For the molecule `O=[N+]([O-])c1ccc(F)c([N+](=O)[O-])c1`, the Potency result in [9] and in assay [2] was “inactive” in each case.
